PubChem BioAssay AID1851 (National Center for Advancing Translational Sciences (NCATS), 2009)
Several values for one entry are separate records, joined by “and”; a condition that tells them apart may be missing. Identical values can stand only once. The whole screen tested about 16,000 compounds, of which about 5,800 (36%) were called active. Roughly 23% stayed inconclusive and do not appear here. This is one part of the list. Values without a mark were called inactive. Calls come from the whole dose curve; as a rule, active = well fitted curve in the direction sought with a large enough effect; inconclusive = small, poorly fitted or top-dose-only effect, or effect the other way; inactive = no such curve, though single readings can be large or run the other way.

What follows are molecules tested against Cytochrome P450 2C19 (Homo sapiens) (UniProt P33261) (assay: Cytochrome panel assay with activity outcomes). Settings: recombinant CYP, pro-luciferin dealkylation, luminescence, p450-cyp2c19; series mostly up to 57.1 µM.
% is set by controls: 0 for no effect and ±100 for the full control effect.

Chain of Cytochrome P450 2C19 (Homo sapiens) (P33261 whole entry, looked up): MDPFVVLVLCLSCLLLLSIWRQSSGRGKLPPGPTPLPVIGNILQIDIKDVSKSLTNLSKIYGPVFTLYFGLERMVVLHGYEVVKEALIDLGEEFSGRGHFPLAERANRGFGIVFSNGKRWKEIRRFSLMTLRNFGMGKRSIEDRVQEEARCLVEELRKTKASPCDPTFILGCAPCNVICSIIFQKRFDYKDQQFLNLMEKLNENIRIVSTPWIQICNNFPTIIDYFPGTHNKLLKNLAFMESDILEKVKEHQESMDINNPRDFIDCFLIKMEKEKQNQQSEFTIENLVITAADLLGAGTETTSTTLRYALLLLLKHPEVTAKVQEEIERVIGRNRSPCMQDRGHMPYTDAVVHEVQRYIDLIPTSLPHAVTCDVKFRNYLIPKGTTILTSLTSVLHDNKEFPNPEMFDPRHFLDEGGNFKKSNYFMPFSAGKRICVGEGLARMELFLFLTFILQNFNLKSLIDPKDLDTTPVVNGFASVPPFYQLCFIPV

| Compound | activity, negative = inhibition | AC50 |
| --- | --- | --- |
| CN1CCN(c2ccncc2S(=O)(=O)N2CCN(C)CC2)CC1 | 15.7% [at 11.4 µM] | – |
| C/C(CCN1CCCc2nc(C)c(C)cc21)=N\OC[C@@H](O)COCc1ccco1 | 7.43% [at 11.4 µM] | – |
| O=C1[C@H]2[C@H]3[C@H](O)[C@H](O)C/C(=N/OCc4ccccc4)[C@@H]3CC[C@@H]2C(=O)N1C[C@@H]1CCCO1 | -0.01% [at 11.4 µM] | – |
| O=c1c(-c2ccc(Cl)cc2)nc2cnc(N3CCOCC3)nc2n1CCc1ccccc1 | – | inactive |
| Cc1cc(C)c(S(C)(=O)=O)c(Oc2ccc(C(C)(C)C)cc2)n1 | – | 7.94 µM (active) |
| COc1ccc(-c2cc(=O)c3c(O)cc(O)cc3o2)cc1 | – | 1 µM (active) |
| Cc1cccc(C)c1NC(=O)[C@H](C)N | – | inactive |
| CC(=O)OC[C@@H]1O[C@H](C/C=N\O[C@@H](C)c2cn([C@H](CO)Cc3ccccc3)nn2)C=C[C@@H]1OC(C)=O | 25.9% [at 11.4 µM] and 17.9% [at 11.4 µM] | – |
| Cc1[nH]nc(-c2ccc(O)cc2O)c1-c1ccc(Cl)cc1 | – | 0.282 µM (active) |
| N[C@H](C(=O)O)c1nn[nH]n1 | – | inactive |
| CC(C)CO/N=C1/C[C@@H](O)[C@@H](O)[C@@H]2[C@@H]3C(=O)N(Cc4ccc5c(c4)OCO5)C(=O)[C@H]3CC[C@@H]12 | -22.9% [at 11.4 µM] | – |
| O=C(CNC(=O)c1ccco1)OC(C(=O)c1ccccc1)c1ccccc1 (configuration not stated) | – | 5.62 µM (active) |
| Cc1cnc(CNc2ccnc(-c3ccc(N(C)C)cc3)n2)cn1 | – | inactive |
| O=C(c1cc(C(F)(F)F)cc(C(F)(F)F)c1)N1CCC[C@@]2(CCN(c3ncccn3)C2)C1 | – | inactive |
| CCCCNC(=S)NNC(=O)CCn1nc(C)c(Br)c1C | – | 11.2 µM (active) |
| COc1cccc(C2=CC(c3ccccc3)n3nnnc3N2)c1 (configuration not stated) | – | 0.158 µM (active) |
| C/C=C\C[C@H](C)[C@H](O)[C@H]1C(=O)N[C@@H](CC)C(=O)N(C)CC(=O)N(C)[C@@H](CC(C)C)C(=O)N[C@@H](C(C)C)C(=O)N(C)[C@@H](CC(C)C)C(=O)N[C@@H](C)C(=O)N[C@@H](C)C(=O)N(C)[C@@H](CC(C)C)C(=O)N(C)[C@@H](CC(C)C)C(=O)N(C)[C@@H](C(C)C)C(=O)N1C | – | inactive |
| Cc1ccc(S(=O)(=O)NCC2CCC(C(=O)O)CC2)cc1 (configuration not stated) | – | inactive |
| CCOC(=O)CNC(=O)c1cccnc1 | – | inactive |
| CC(=O)NNc1nc2ccccc2s1 | – | inactive |
| COCCCNC(=O)CN(c1ccc(OC)cc1)S(=O)(=O)c1ccc(NC(C)=O)cc1 | – | 15.8 µM (active) |

| Compound | activity, negative = inhibition | AC50 |
| --- | --- | --- |
| O=C(Nc1nnc(C2CC2)s1)c1cc(S(=O)(=O)N2CCN(c3ccccc3)CC2)ccc1Cl | – | 7.08 µM (active) |
| Cc1noc(C)c1-c1nc(N2CCN(C)CC2)c2ccccc2n1 | – | inactive |
| COc1cccc(Cn2c(=O)cnc3cnc(N(C)C)nc32)c1 | – | 2.51 µM (active) |
| CCC/C=C(\CCC)C(NC(=O)c1cccs1)c1ccc(C(=O)OC)cc1 (configuration not stated) | – | 0.794 µM (active) |
| O=c1c(-c2cccc(F)c2)nc2cncnc2n1Cc1ccccc1Cl | – | 0.794 µM (active) |
| CCN(CC)CCOC(=O)C1(C2CCCCC2)CCCCC1 | – | inactive |
| Cc1cccc(Sc2c([N+](=O)[O-])ncn2C)n1 | – | inactive |
| O=C(O)c1ccc(C(=O)O)c(C(=O)O)c1.[NH-][C@@H]1CCCC[C@@H]1[NH-].[Pt] | -17.9% [at 11.4 µM] | – |
| O=C(CSc1nnnn1C1CCCC1)Nc1ccc(F)cc1 | – | 2 µM (active) |
| CSc1nc2ccccc2cc1/C=C(\C#N)c1ccc(Cl)cc1Cl | – | 22.4 µM (active) |
| CCOC(=O)c1ccc(-c2ccc(CO)o2)cc1 | – | 28.2 µM (active) |
| O=C(Oc1ccccc1)N1CCC2(CC1)CN(c1ccccn1)C2 | – | inactive |
| O=C1CC(N2CCN(CCc3ccccn3)CC2)C(=O)N1c1ccc(Cl)cc1 (configuration not stated) | – | 8.91 µM (active) |
| Cc1ccc(NC(=O)CC2CS(=O)(=O)CC2CC(=O)Nc2ccc(C)c(C)c2)cc1C (configuration not stated) | – | inactive |
| Cc1noc(NC(=O)Nc2ccccc2F)c1C#N | -17.8% [at 11.4 µM] | – |
| CC1(C)NC(=O)N(c2ccc([N+](=O)[O-])c(C(F)(F)F)c2)C1=O | – | 126 nM (active) and 251 nM (active) |
| c1ccc(C(c2ccccc2)N2CCC3(CCNCC3)CC2)cc1 | – | 3.98 µM (active) |
| COc1ccc(NC(=O)CCNS(=O)(=O)c2ccc3c(c2)c(=O)n(C)c(=O)n3C)cc1 | – | inactive |
| COC(=O)c1c(C)nc2ccccc2c1C(=O)O | – | inactive |
| CN(C)CCCNc1ncnc2nc[nH]c12 | 19.7% [at 11.4 µM] | – |
| COc1ccc(O[C@H]2C=C[C@@H](c3ccccc3)O[C@H]2COC(=O)CC/C(C)=N\O[C@@H](C)c2cn([C@H]3COC[C@H]3O)nn2)cc1 | – | 2.51 µM (active) |

| Compound | activity, negative = inhibition | AC50 |
| --- | --- | --- |
| C/C(=N\NC(=O)COc1ccc([N+](=O)[O-])cc1)C(C)(C)C | – | inactive |
| COc1cc(OC)c(C(=O)CCCCN2CCC3(CC2)NC(=O)NC3=O)cc1NS(=O)(=O)c1ccc(C(F)(F)F)cc1 | – | inactive |
| CC(=O)OCC1=C(C(=O)O)N2C(=O)[C@@H](NC(=O)Cc3cccs3)[C@@H]2SC1 | – | inactive |
| CCNc1ncc2nc(CCc3ccccc3)c(=O)n(C3CC3)c2n1 | – | 6.31 µM (active) |
| COc1cc(/C=C\C(=O)N2CCC=CC2=O)cc(OC)c1OC | – | inactive |
| COc1ccc(CNc2ncncc2-c2ccccc2OC)c(OC)c1 | – | 2 µM (active) |
| CC(CCc1ccccc1)NC(=O)/C=C/c1ccccc1 (configuration not stated) | – | 8.91 µM (active) |
| CCn1c(SCC(=O)c2ccccc2)nnc1-c1cccs1 | – | 0.794 µM (active) |
| CCOc1ccc2ccccc2c1C(=O)N[C@@H]1C(=O)N2[C@@H]1SC(C)(C)[C@@H]2C(=O)O | – | inactive |
| CC1=CC(=C2C(=O)c3ccccc3C2=O)C=C(C)N1Cc1ccco1 | – | 4.47 µM (active) |
| O=c1c(-c2ccc(F)cc2)nc2cnc(Nc3ccccc3)nc2n1Cc1cccs1 | – | inactive |
| COc1cccc(Nc2ncc3nc(CCc4ccccc4)c(=O)n(Cc4cccs4)c3n2)c1 | – | inactive |
| COC(=O)C(Cc1ccc(OC(=O)c2ccc(C(F)(F)F)cc2)cc1)N1Cc2ccccc2C1=O (configuration not stated) | – | 14.1 µM (active) |
| COc1cnc(-c2ccccc2)nc1Oc1cccc(C)c1 | – | 7.94 µM (active) |
| Cc1ccc2c(c1)N(CCC(=O)NCc1cccnc1)C(=O)CO2 | – | 8.91 µM (active) |
| COCCn1c(=O)c(-c2ccc(F)c(F)c2)nc2cncnc21 | – | inactive |
| O=C(O)CCC(=O)c1ccc(Cl)cc1 | 22.7% [at 11.4 µM] | – |
| CCOC(=O)CSc1nc(-c2ccccc2)nc2ccccc12 | – | 4.47 µM (active) |
| C/C(CCC(=O)OC[C@@H]1O[C@H](C#Cc2ccccc2)C=C[C@@H]1Oc1ccc(C)cc1)=N/OC[C@@H](O)COCc1ccco1 | -32.2% [at 11.4 µM] | – |
| C[C@H]1O[C@@H](CC(=O)O)Cc2c1c(O)c1c(O)cc(-c3cc(=O)c4c(=O)c5c(c(=O)c=4c3=O)C[C@H](CC(=O)O)O[C@@H]5C)c(O)c1c2O | -5.68% [at 11.4 µM] | – |
| Nc1nc(NCc2ccccc2)nc(Nc2cccc(F)c2)c1[N+](=O)[O-] | – | inactive |

| Compound | activity, negative = inhibition | AC50 |
| --- | --- | --- |
| CCCc1cc2c(cc1NC(=O)c1ccc(Br)cc1)OCO2 | – | 0.0794 µM (active) |
| COc1ccc(NC(=O)CSc2nc(C)c3c(c2C#N)CCCC3)cc1 | – | 1.12 µM (active) |
| Cc1cc(Oc2ccc(-c3ccccc3)cc2)nc(N2CCOCC2)n1 | – | 14.1 µM (active) |
| Oc1ccc(Cl)cc1C=Nc1cnc2ccccc2c1 | -4.43% [at 11.4 µM] | – |
| COC(Cn1c(C)c(C(C)=O)c(C(C)=O)c1C)OC | – | inactive |
| O=S(=O)(c1ccccc1)N1CCC[C@@]2(CCN(C(c3ccccc3)c3ccccc3)C2)C1 | – | inactive |
| CC(C)CCn1nnnc1C(c1ccc(F)cc1)N1CCN(C(=O)c2ccco2)CC1 (configuration not stated) | – | 4.47 µM (active) |
| O=C(O)Cc1cc2ccccc2nc1C(=O)O | – | inactive |
| Cc1cc(C)nc(SCC(=O)N/N=C\c2sccc2C)n1 | – | 5.01 µM (active) |
| Cc1ccc(-n2c(-c3ccccc3)cc(=O)nc2C)cc1 | – | inactive |
| CO[C@]1(NC(=O)Cc2cccs2)C(=O)N2C(C(=O)O)=C(COC(N)=O)CS[C@H]21 | 0.361% [at 25.6 µM] | – |
| COc1ccc(Nc2nc(N)nc(CSc3n[nH]c(-c4ccccc4)n3)n2)cc1 | – | 10 µM (active) |
| c1ccc2c(CC3NCCN3)cccc2c1 | 28.8% [at 11.4 µM] | – |
| Cn1c(=O)[nH]c2ncn(C)c2c1=O | – | inactive |
| Cn1c(=O)c2[nH]cnc2n(C)c1=O | – | inactive |
| CC(C)OC(=O)/C(=C\C=C\c1ccccc1)NC(=O)c1ccccc1 | – | inactive |
| Cc1cc(C(=O)CSc2nnc(N)s2)c(C)n1CCc1ccc(F)cc1 | – | 0.794 µM (active) |
| CC(C)=NO[C@@H](C)c1cn([C@H](CO)Cc2ccccc2)nn1 | -12.3% [at 11.4 µM] and -23.6% [at 11.4 µM] | – |
| Cc1ccc(/C(O)=C2/C(=O)C(=O)N(CCCn3ccnc3)C2c2ccccn2)cc1 (configuration not stated) | – | 2.82 µM (active) |
